# Compound activity from PubChem BioAssay.
# Most compounds without a hit are left out; they make up all but 11% or so of the library.
# BAZ2B inh – qHTS Assay for Inhibitors of BAZ2B; Bromodomain adjacent to zinc finger domain protein 2B (Homo sapiens), Q9UIF8; 360,000 compounds, 4.4% hits; AID 504333, 2011; Potency, µM (titrated, usually from 114 µM), for inactives: at the highest dose activity change, negative = inhibition, usual class: inhibitors; AlphaScreen BAZ2B-H3K14Ac peptide displacement; also: potency is read from the fitted curve at half-maximal effect; % is scaled to controls: 0 for no effect and ±100 for the full control effect; nearly all actives have a fitted effect of over 60% in size
#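 BAZ2B 50 nM plus b-H3(5-23)K14Ac 50 nM, PBS pH 7.4/0.01% Tween-20, 30 min RT; compound added (max 110 uM), 30 min RT; streptavidin donor/Ni-chelate acceptor beads 10 ug/mL final, 20 min dark; AlphaScreen read.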
# PI5P4K alpha inh – qHTS for Inhibitors of phosphatidylinositol 5-phosphate 4-kinase (PI5P4K) | PI5P4Kalpha enzyme, ADP-Glo luminescence, 60 min; stronger effect = lower value | max response, % | 330,000 compounds, 1.2% hits | AID 652105, 2013; active = max response of -50% or lower; inconclusive = between -30% and -50%; inactive = -30% or higher; also: value at the top dose of about 77 µM; % is scaled to controls: 0 for no effect and ±100 for the full control effect
#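 qHTS, 1536-well: enzyme/substrate mix, compound by pin tool, 5 microM ATP final; RT 60 min; ADP-Glo reagents 1 (45 min) then 2 (30 min); luminescence.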
# JMJD2A Tudor – qHTS Assay for Inhibitors of JMJD2A-Tudor Domain | 390,000 compounds, 4.4% hits | AlphaScreen JMJD2A-Tudor / H3K4me3 peptide binding | Potency, µM (series often up to 114 µM), inactives show at the top dose activity change, negative = inhibition, hits mostly inhibitors | Lysine-specific demethylase 4A (Homo sapiens), O75164; also: potency is read from the fitted curve at half-maximal effect; % is scaled to controls: 0 for no effect and ±100 for the full control effect; nearly all actives have a fitted effect of over 50% in size
# L3MBTL1 inh – qHTS Assay for the Inhibitors of L3MBTL1; Lethal(3)malignant brain tumor-like protein 1 (Homo sapiens), Q9Y468; AID 485360, 2010; Potency, µM (titrated, usually from 57.1 µM), inactives show top-dose activity, negative = inhibition, actives largely listed as inhibitors; 230,000 compounds, 0.66% hits; AlphaScreen L3MBTL1–H3K9me1 peptide binding; also: potency is read from the fitted curve at half-maximal effect; % is scaled to controls: 0 for no effect and ±100 for the full control effect; nearly all actives have a fitted effect of over 60% in size
# Target sequence (Q9Y468 whole entry, looked up): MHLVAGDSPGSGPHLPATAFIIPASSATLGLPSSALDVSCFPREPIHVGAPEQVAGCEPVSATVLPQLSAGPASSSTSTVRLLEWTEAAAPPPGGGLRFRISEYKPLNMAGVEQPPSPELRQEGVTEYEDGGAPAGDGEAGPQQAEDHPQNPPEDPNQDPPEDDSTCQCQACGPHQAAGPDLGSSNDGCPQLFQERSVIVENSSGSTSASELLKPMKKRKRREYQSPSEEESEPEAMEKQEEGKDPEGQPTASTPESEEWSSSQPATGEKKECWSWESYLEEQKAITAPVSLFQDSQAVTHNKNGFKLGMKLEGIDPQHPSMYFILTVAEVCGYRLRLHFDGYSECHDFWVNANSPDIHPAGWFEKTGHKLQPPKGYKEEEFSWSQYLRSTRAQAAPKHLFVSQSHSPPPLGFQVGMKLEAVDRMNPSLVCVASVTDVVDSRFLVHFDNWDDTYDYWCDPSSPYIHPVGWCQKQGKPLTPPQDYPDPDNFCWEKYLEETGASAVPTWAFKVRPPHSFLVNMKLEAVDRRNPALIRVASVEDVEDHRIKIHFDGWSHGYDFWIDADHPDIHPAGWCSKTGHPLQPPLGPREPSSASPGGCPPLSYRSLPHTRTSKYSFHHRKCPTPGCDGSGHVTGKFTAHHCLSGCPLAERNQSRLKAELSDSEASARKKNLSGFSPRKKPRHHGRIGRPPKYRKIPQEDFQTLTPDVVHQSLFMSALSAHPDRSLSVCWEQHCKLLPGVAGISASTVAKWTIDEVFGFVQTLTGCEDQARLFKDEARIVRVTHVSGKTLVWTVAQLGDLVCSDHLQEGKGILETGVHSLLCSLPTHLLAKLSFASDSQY
#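 First, the protein-peptide complex forms for 30 min at room temperature (L3MBTL1 50 nM, biotinylated H3K9me1 peptide 75 nM). Next, compounds are pin-transferred and incubated 30 min. Finally, AlphaScreen beads are added and read after 30 min.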
# G9a inh – qHTS Assay for Inhibitors of Histone Lysine Methyltransferase G9a. G9a H3K9 monomethylation, AlphaScreen, 2 h. Potency, µM (top dose mostly 102 µM), for inactives: at the top dose activity, negative = inhibition, most hits filed as inhibitors. 350,000 compounds, 8.8% hits; also: potency is read from the fitted curve at half-maximal effect; % is scaled to controls: 0 for no effect and ±100 for the full control effect; nearly all actives have a fitted effect of over 75% in size
#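 AlphaScreen detection with an anti-monomethyl H3K9 antibody quantified product after a 2 h room-temperature reaction containing 500 nM biotinylated H3K9 peptide, 20 µM SAM and 20 nM enzyme, which had been preincubated 15 min with compound.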
# HP1b chromo inh – HTS for Inhibitors of HP1-beta Chromodomain Interactions with Methylated Histone Tails. Potency, µM (titrated, usually from 114 µM), for the others: at the top dose activity change, negative = inhibition, hits mostly inhibitors. Chromobox protein homolog 1 (Homo sapiens), P83916. AID 540317, 2011. 390,000 compounds, 0.56% hits. AlphaScreen HP1-beta / biotin-H3K9me3 peptide binding; also: potency is read from the fitted curve at half-maximal effect; nearly all actives have a fitted effect of over 70% in size
#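 HP1-beta protein (50 nM final) preincubated 30 min at room temperature with biotinylated H3(1-18)K9me3 peptide (50 nM) in PBS pH 7.4, 0.01% Tween-20, then compound added for 30 min. AlphaScreen streptavidin donor/nickel chelate acceptor beads (10 ug/mL final), 30 min dark, luminescence read.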
# Starred values were filed as active, the others as inactive; ? = inconclusive; . = not tested or not shown; ! = repeats disagree; [ ] = another dose, or the depositor's remark. Unless noted, calls follow the shape of the dose curve; as a rule, active = well fitted inhibition curve with a large enough effect; inconclusive = small, poorly fitted or top-dose-only effect; inactive = no such curve, though single readings can be large or run the other way.
SMILES,BAZ2B inh,PI5P4K alpha inh,JMJD2A Tudor,L3MBTL1 inh,G9a inh,HP1b chromo inh
CN1CCN(C(=O)C2CCCCC2)CC1,.,.,.,.,-38%[12.7 µM],.
O=C(Nc1ccc(N2CCOCC2)c(Cl)c1)c1ccc(Cl)cc1,-33%,-6,-29%,.,-21%[59 µM],3%
O=C(Nc1ccccc1)N1CC2(CCN(S(=O)(=O)c3ccccc3)CC2)C1,.,.,.,.,0%[12.7 µM],.
CCCc1c(C)c2cccc(C)c2[nH]c1=O,2%,-18,-10%,6%,-5%,14%
C=CCN(CC=C)C(=S)NC(=O)c1ccc(-c2ccccc2)cc1,6.3µM*,-9,?,.,-1%,0%
COCCNC(=O)CCC(=O)NNc1nc2ccccc2c2nc(C)nn12,4%,0,79µM*,.,15%,33%
COc1ccc(-c2cnnc(N/N=C/c3ccc(O)cc3)n2)cc1,-13%,-10,-7%[11.4 µM],0%,2%,30%
CC1=CC(c2ccc(Cl)cc2)n2nc(NC(=O)CCC(=O)O)nc2N1 (stereo not given),50µM*,-11,?,.,20µM*,9%
O=S(=O)(NCc1ccccc1)c1cccc2cccnc12,-4%,4,-4%,.,16%[12.7 µM],38%
CCOC(=O)CSc1nc2c([nH]c3ccccc32)c(=O)n1-c1ccc(OC)cc1,-4%,.,20µM*,.,3%[59 µM],6%
COc1ccc(C(=O)NC(=S)N2CCN(c3ccc([N+](=O)[O-])cc3)CC2)cc1,-7%,-3,-7%[57.1 µM],-3%,-3%[59 µM],24%
O=C(CSc1nnc(NC2CCCCC2)s1)Nc1ccc(N2CCOCC2)cc1,-35%,.,-11%,-6%,18%[59 µM],9%
c1cncc(-c2nc(NCC3COc4ccccc4O3)c3ccccc3n2)c1 (stereo not given),-32%,1,22%[11.4 µM],.,50µM*,1%
O=C(Nc1ccc(Br)cc1)c1cccc(N2C(=O)C3C4CCC(C4)C3C2=O)c1 (stereo not given),8%,-1,-9%[57.1 µM],?,21%[59 µM],-3%
CCCCNC(=O)CSc1nc2ccccc2nc1Cc1ccc(Cl)cc1,1%,.,-20%,.,-2%[59 µM],25%[57 µM]
Cc1ccc(C(=O)Nc2nnc(CC(=O)N/N=C/c3ccncc3)s2)cc1,?,?,?,?,35µM*,23%
Cc1c(C(=O)O)[nH]c2ccc([N+](=O)[O-])cc12,79µM*,-26,79µM*,-6%,?,?
Cc1cccc(C(=O)Nc2ccc(N3CCC(CCN4CCOCC4)CC3)c(C(=O)O)c2)c1,32µM*,.,-25%,-29%,-6%[12.7 µM],16%
CCN(CC)C(=O)c1c([N+](=O)[O-])c(C(C)(C)C)nn1C,-2%,-1,7%,11%,-1%[59 µM],35%
Cc1ccc(S(=O)(=O)c2cnc(SCC(=O)Nc3ccccc3C(F)(F)F)[nH]c2=O)cc1C,1%,.,-12%,.,6%[59 µM],46%
O=C(COc1ccccc1)Nc1ccc(S(=O)(=O)N2CCCC2)cc1,0%,-10,-1%,-1%,50µM*,32%
O=c1nc2s/c(=C\c3ccco3)c(=O)n2nc1Cc1ccc(F)cc1,22µM*,-56*,56µM*,.,?,?
COc1ccccc1N1CCN(C2CCN(S(=O)(=O)c3ccc(C)cc3)CC2)CC1,-30%,1,-14%,1%,16%[59 µM],-2%
O=C(c1cc([N+](=O)[O-])ccc1N1CCOCC1)N1CCN(c2ccc([N+](=O)[O-])cc2)CC1,-14%,3,-26%,2%,11µM*,8%
Nc1ccc(C2(c3ccc(N)cc3)OC(=O)c3ccccc32)cc1,-28%,1,35µM*,-5%,9%,-2%
SMILES,BAZ2B inh,PI5P4K alpha inh,JMJD2A Tudor,L3MBTL1 inh,G9a inh,HP1b chromo inh
CNS(=O)(=O)c1cn(CC(=O)Nc2cccc(C(F)(F)F)c2)cc1S(=O)(=O)NC,-1%,.,0%,.,4%[59 µM],34%
O=C(O)C1Nc2ccccc2C2C=CCC12 (stereo not given),.,.,3.5µM*,.,.,11µM*
CC(C)(C)S(=O)(=O)/C(C#N)=N/Nc1ccc(Cl)cc1,?,1,?,-11%,35µM*,3%
COC(=O)c1sc(NC(=O)c2cc3nc(-c4ccc(Br)cc4)cc(C(F)(F)F)n3n2)c(C(=O)OC)c1C,-2%,.,-6%,.,-2%[59 µM],-4%
CCc1ccccc1Nc1nc(N)nc(CSc2nnnn2C)n1,?,-2,-7%,.,3%,35%
O=C(COC(=O)c1ccccn1)NCc1ccc(Cl)cc1Cl,?,0,-23%,-2%,28µM*,17%
CCCc1nn2c(=O)cc(COC(=O)c3cccs3)nc2s1,-28%,.,-12%,.,20%[59 µM],-2%
O=C(NC(=S)N1CCN(C/C=C/c2ccccc2)CC1)c1ccco1,-34%,-3,-20%,-5%,45µM*,10%
CCOc1ccc(NC(=O)c2c[nH]n3c(=O)cc(C4CCN(C(=O)OC(C)(C)C)CC4)nc23)cc1,-9%,-3,-23%,.,11µM*,14%
CCOC(=O)C1CCCN(S(=O)(=O)c2csc(C(N)=O)c2)C1 (stereo not given),-16%,.,-5%,.,-12%[59 µM],38%
O=C(Nc1ccc(S(=O)(=O)N2CCCC2)cc1)c1cccc(OC(F)F)c1,7%,-3,-18%,-6%,35µM*,19%
O=C(CCCC(=O)N(c1cccc(F)c1)C(C(=O)NC1CCCC1)c1ccc(O)cc1)Nc1ccccn1 (stereo not given),-16%,-10,79µM*,.,-26%,3%
COc1ccc(CNS(=O)(=O)c2cc3c(cc2Cl)NC(=O)CO3)cc1,?,1,-13%,5%,-3%,15%
COc1ccc(Cc2noc(CN(C)CC(O)c3ccccc3)n2)cc1OC (stereo not given),-1%,5,-11%,11%,.,40%
O=C1COc2ccc(-c3cc(-c4ccccc4)c4c(n3)-c3cc(Cl)ccc3OC4)cc2N1,-16%,.,-10%,.,6%[59 µM],16%
O=S1(=O)c2cccc3cccc(c23)N1Cc1nnc(-c2ccccc2Br)o1,6%,-20,-15%[11.4 µM],-1%,56µM*,-13%
CC(C)C[C@@H](CN)NC(=O)c1nc[nH]c1C(=O)N[C@@H](C)C(=O)CNC[C@H](C)NC(=O)c1nc[nH]c1C(=O)N[C@@H](CC(C)C)C(=O)O,.,-21,50µM*,.,.,51%
Cc1ccc(S(=O)(=O)CC(=O)Nc2sc3c(c2C(N)=O)CCCC3)cc1,-2%,.,-34%,.,-22%[59 µM],32%
Cc1cc2c(cc1S(=O)(=O)N1CCCCC1)OCC(=O)N2,79µM*!,-2,-17%,4%,-6%,?
